# Experimental data: PubChem BioAssay
# Where “and” joins values, the source holds several entries; their conditions need not be identical. Equal values may be shown once. Calls of active or inactive are those of the source. Cut-off read from the data, not from the text of the source, unless noted: active = inhibition above about 80%; inactive = the rest.
# How the values were obtained:
# [1] = compounds altering circadian rhythm period length – cell-based, LOPAC library, luminescence reporter (AID 2774; call rule not given here;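 note: values are relative to mean of DMSO wells on each plate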); details: circadian reporter cells, at 7 µM, actives lie on both sides
# [2] = compounds altering viability of human ES cells (AID 493140; call rule not given here;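 note: cells exposed to compounds for four days before counting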); details: human embryonic stem cell survival screen; stronger effect = higher value
# [3] = P. berghei load reduction in hepatocytes – cell-based, HepG2, luciferase luminescence, HepG2 viability, primary screen (AID 624349; in the data active = parasite load remaining mostly below about 12%, no sharp cut-off; inactive = mostly above about 10%;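 note: 100% = mean of DMSO negative control wells on the same plate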); details: P. berghei liver stage in HepG2, luciferase luminescence, concentration not given here; parasite load remaining: stronger effect = lower value; viability: measured here: HepG2 viability without parasites
# [4] = target: NAD(+) hydrolase SARM1 (Homo sapiens) (UniProt Q6SZW1); test: blocking NAD cleavage by SARM1 SAM-TIR – cell lysate, NAD-Glo luminescence (AID 1508614;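 active = compound whose remaining NAD level is above about 45 nM, limit read from the data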;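 note: higher remaining NAD means stronger inhibition of SARM1 NADase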); details: SAM-TIR HEK293T lysate NADase, at 1 µM, stronger effect = higher value
# Chain of NAD(+) hydrolase SARM1 (Homo sapiens) (Q6SZW1 whole entry, looked up): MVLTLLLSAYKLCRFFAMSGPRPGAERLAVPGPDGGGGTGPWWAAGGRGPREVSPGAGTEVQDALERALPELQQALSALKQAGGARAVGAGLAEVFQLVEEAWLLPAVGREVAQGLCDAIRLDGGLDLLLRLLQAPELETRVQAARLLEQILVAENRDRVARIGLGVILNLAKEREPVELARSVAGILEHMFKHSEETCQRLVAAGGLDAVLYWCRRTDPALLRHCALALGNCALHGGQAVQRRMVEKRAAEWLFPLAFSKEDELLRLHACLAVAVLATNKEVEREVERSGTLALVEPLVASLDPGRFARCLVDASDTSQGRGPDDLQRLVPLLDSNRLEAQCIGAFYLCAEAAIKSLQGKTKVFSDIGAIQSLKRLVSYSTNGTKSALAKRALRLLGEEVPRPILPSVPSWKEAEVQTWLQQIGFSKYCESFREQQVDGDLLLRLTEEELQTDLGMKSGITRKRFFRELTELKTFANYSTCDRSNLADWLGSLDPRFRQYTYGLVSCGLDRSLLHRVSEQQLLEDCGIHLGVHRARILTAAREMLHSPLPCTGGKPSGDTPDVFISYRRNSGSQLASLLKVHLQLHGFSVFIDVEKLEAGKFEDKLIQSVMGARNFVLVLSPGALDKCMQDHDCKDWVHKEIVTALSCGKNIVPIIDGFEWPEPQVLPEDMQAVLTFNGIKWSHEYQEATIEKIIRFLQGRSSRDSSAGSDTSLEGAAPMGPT
# [5] = galactose survival enhancers in mitochondrial complex I cybrids – cell-based, galactose medium, ATP luminescence, primary screen (AID 1645843;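 active = z-score of at least 1.8 in each of two replicates, scored against plate mean and spread of sample wells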;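 note: positive z means more ATP and so rescue of galactose-driven cybrid death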); details: complex I mutant cybrid cells, 72 h, stronger effect = higher value
# [6] = blockers of cellular phospholipid synthesis – cell-based, LOPAC library, screen 4, primary screen (AID 1347384; call rule not given here); details: animal cells, phospholipid biosynthesis inhibition screen; at 10 µM
# [7] = growth inhibition, single agents and combos, LFS_MB_1R, cell-based, cisplatin or BGB combos, synergistic combos for chromothripsis tumors (AID 1671452); details: LFS_MB_1R medulloblastoma cells, stronger effect = higher value;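 note: cells exposed for 96 hours before readout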
# [8] = growth inhibition, single agents and combos, CRL2098, cell-based, BGB or cisplatin IC20 combos, synergistic combos for chromothripsis tumors (AID 1671454); details: CRL2098 osteosarcoma cells, drug combinations, stronger effect = higher value;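 note: cells exposed for 96 h before readout; 0% = vehicle DMSO and 100% = killing by high DMSO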
# [9] = growth inhibition, single agents and combos, HD-MB03, cell-based, BGB or cisplatin IC20 combos, synergistic combos for chromothripsis tumors (AID 1671455; in the data active = inhibition above about 83%;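 note: 0% = vehicle DMSO and 100% = high DMSO as cytotoxic control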); details: HD-MB03 medulloblastoma cells, stronger effect = higher value
# [10] = growth inhibition, single agents and combos, UWB1.289, cell-based, BGB or cisplatin combos, synergistic combos for chromothripsis tumors (AID 1671456); details: UWB1.289 ovarian carcinoma cells, stronger effect = higher value;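 note: cells exposed to compound for four days; 0% = vehicle DMSO and 100% = killing by high DMSO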
# [11] = growth inhibition, single agents and combos, LFS_MB_2R, cell-based, cisplatin combos, synergistic combos for chromothripsis tumors (AID 1671457); details: LFS_MB_2R medulloblastoma cells, stronger effect = higher value;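 note: cells exposed to compound for four days before readout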
# [12] = UWB1.289_BRCA1 ovarian cancer growth, cell-based, BGB or cisplatin combinations (AID 1671459); details: UWB1.289 BRCA1 ovarian carcinoma, drug combinations, stronger effect = higher value
# [13] = drug combination toxicity in non-malignant astrocytes – cell-based, BGB or cisplatin IC20 combos, cytotoxicity control for chromothriptic childhood tumor combination screen (AID 1671460); details: Human astrocytes, viability inhibition, drug combinations, at 0.5 µM, stronger effect = higher value;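 note: cells exposed to compounds for 96 hours before viability readout; 0% = vehicle and 100% = killing control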
# [14] = liver-stage malaria parasite load reduction – cell-based, known kinase inhibitor set, luminescence, hepatoma host viability (AID 624392; call rule not given here;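 note: infected cells incubated roughly two days before readout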); details: Plasmodium liver stage in hepatoma cells, luciferase luminescence, concentration not given here; liver cell % of control: measured here: host liver cell viability; parasite % of control: stronger effect = lower value
# [15] = system: Hepatitis C virus NS3 helicase; test: blockers of NS3h binding to ssDNA – biochemical, fluorescence polarization, LOPAC1280 library, primary screen (AID 687035; in the data active = inhibition above about 37%); details: Purified HCV NS3 helicase, Cy5-dT15 ssDNA binding fluorescence polarization; stronger effect = higher value; concentration not given here
# [16] = compounds altering Cy5-DNA-NS3h complex signal – biochemical, LOPAC1280, artefact control for HCV NS3 helicase inhibitor project (AID 687037; call rule not given here); details: Cy5-DNA-NS3h complex fluorescence interference counterscreen
# [17] = measured here: combination with BGB IC40, at 0.05 µM
# [18] = measured here: combination with cisplatin, at 0.5 µM
# [19] = measured here: combination with cisplatin, at 5 µM
# [20] = measured here: combination with BGB at IC20, at 0.5 µM
# [21] = measured here: combination with cisplatin at IC20, at 0.5 µM
# [22] = measured here: combo with BGB at IC20, at 0.5 µM
# [23] = measured here: combo with cisplatin at IC20, at 0.5 µM
# [24] = measured here: inhibition with BGB combination, at 0.05 µM
# [25] = measured here: inhibition with cisplatin combination, at 0.05 µM
# [26] = BGB combination, concentration series, at 5 µM
# [27] = cisplatin combination, concentration series, at 5 µM
# [28] = measured here: combo with BGB IC20
# [29] = measured here: combo with cisplatin IC20
structure (smiles),measurement,setting,value
O=c1cc(-c2ccc(O)c(O)c2)oc2cc(O)cc(O)c12,period change,[1],0.085 h (inactive)
same,survival,[2],0.75 (inactive)
same,parasite load remaining,[3],83% (inactive)
same,viability,[3],96.4%
CN(C)c1cc(NC(=O)CNC(C)(C)C)c(O)c2c1C[C@H]1C[C@H]3[C@H](N(C)C)C(=O)C(C(N)=O)=C(O)[C@@]3(O)C(=O)C1=C2O,remaining NAD,[4],10 nM (inactive)
CC(C)CN(C[C@@H](O)[C@H](Cc1ccccc1)NC(=O)O[C@H]1CCOC1)S(=O)(=O)c1ccc(N)cc1,parasite load remaining,[3],15.6% (inactive)
same,viability,[3],75.5%
same,z-score,[5],0.4 (inactive)
O=C(NOC[C@H](O)CO)c1ccc(F)c(F)c1Nc1ccc(I)cc1F,outcome,[6],inactive
CNCc1ccc(-c2[nH]c3cc(F)cc4c3c2CCNC4=O)cc1,inhibition,[7]; at 0.5 µM,-10.6% (inactive) and -7.69% (inactive)
same,inhibition,[7]; [17],-6.36% and 4.87%
same,inhibition,[7]; [18],19.1% and -25%
same,inhibition,[7]; [19],-18.5% and -25.3%
same,inhibition,[8]; at 0.5 µM,-36.2% (inactive) and -5.02% (inactive)
same,inhibition,[8]; [20],-29.2% and -1.4%
same,inhibition,[8]; [21],-44.8% and 9.17%
same,inhibition,[9]; at 0.5 µM,-4.75% (inactive) and 7.82% (inactive)
same,inhibition,[9]; [22],-19.4% and -2.99%
same,inhibition,[9]; [23],-1.52% and 19.2%
same,inhibition,[10]; at 0.5 µM,3.38% (inactive) and 18.2% (inactive)
same,inhibition,[10]; [24],-7.35% and 1.55%
same,inhibition,[10]; [25],-18.2% and 33.2%
same,inhibition,[11]; at 0.5 µM,-21.7% (inactive) and 11% (inactive)
same,inhibition,[11]; [18],-36.4% and 1.09%
same,inhibition,[11]; [19],-18.9% and -8.07%
same,inhibition,[12]; [26],7.87% and 16.2%
same,inhibition,[12]; at 0.5 µM,2.14% (inactive) and 11.2% (inactive)
same,inhibition,[12]; [27],1.67% and 2.25%
same,inhibition,[13],5.22% (inactive) and 8.56% (inactive)
same,inhibition,[13]; [28],-3.65% and 3.02%
same,inhibition,[13]; [29],2.06% and 7.11%
O=C1C(CCC(O)c2ccc(F)cc2)C(c2ccc(O)cc2)N1c1ccc(F)cc1 (centres undefined),z-score,[5],-0.345 (inactive)
CO[C@H]1/C=C/O[C@@]2(C)Oc3c(C)c(O)c4c(O)c(c(/C=N\N5CCN(C6CCCC6)CC5)c(O)c4c3C2=O)NC(=O)/C(C)=C\C=C\[C@H](C)[C@H](O)[C@@H](C)[C@@H](O)[C@@H](C)[C@H](OC(C)=O)[C@@H]1C,inhibition,[7]; at 0.5 µM,-26.5% (inactive)
same,inhibition,[7]; [17],5.18%
same,inhibition,[7]; [18],-21.5%
same,inhibition,[7]; [19],-13.2%
same,inhibition,[8]; at 0.5 µM,-17.9% (inactive)
same,inhibition,[8]; [20],-42.5%
same,inhibition,[8]; [21],-28.1%
same,inhibition,[9]; at 0.5 µM,-12% (inactive)
same,inhibition,[9]; [22],-9.84%
same,inhibition,[9]; [23],-22%
same,inhibition,[10]; at 0.5 µM,0.22% (inactive)
same,inhibition,[10]; [24],-17.7%
same,inhibition,[10]; [25],-11.8%
same,inhibition,[11]; at 0.5 µM,-7.15% (inactive)
same,inhibition,[11]; [18],-29.8%
same,inhibition,[11]; [19],-34%
same,inhibition,[12]; [26],4.16%
same,inhibition,[12]; at 0.5 µM,-5.57% (inactive)
same,inhibition,[12]; [27],10.5%
same,inhibition,[13],-10.7% (inactive)
same,inhibition,[13]; [28],-21%
same,inhibition,[13]; [29],-11%
CC(C)(N)c1ccc(-c2nc3ccccc3nc2-c2ccccc2)cc1,liver cell % of control,[14],41.6% and 76.6% and 85.6%
same,parasite % of control,[14],0.22% (inactive) and 84.1% (inactive) and 92.8% (inactive)
COc1cc(C(=O)NC2CCN(C)CC2)ccc1Nc1ncc2c(n1)N(C1CCCC1)CCC(=O)N2C(C)C,liver cell % of control,[14],99.8%
same,parasite % of control,[14],139% (inactive)
CN(C)Cc1ccc(-c2nc3cccc4c3n2CCNC4=O)cc1,inhibition,[7]; at 0.5 µM,-21.9% (inactive) and -12.8% (inactive)
same,inhibition,[7]; [17],-8.61% and -31.3%
same,inhibition,[7]; [18],-36.5% and -4.44%
same,inhibition,[7]; [19],-20.1% and -27.3%
same,inhibition,[8]; at 0.5 µM,-12.7% (inactive) and -34.7% (inactive)
same,inhibition,[8]; [20],3.27% and -18.3%
same,inhibition,[8]; [21],-10.7% and -61.5%
same,inhibition,[9]; at 0.5 µM,-4.1% (inactive) and -8.91% (inactive)
same,inhibition,[9]; [22],-6.79% and -18.1%
same,inhibition,[9]; [23],-1.2% and -11.2%
same,inhibition,[10]; at 0.5 µM,2.77% (inactive) and -2.19% (inactive)
same,inhibition,[10]; [24],-14.3% and 1.91%
same,inhibition,[10]; [25],-5.64% and -29.4%
same,inhibition,[11]; at 0.5 µM,-22.3% (inactive) and -21% (inactive)
same,inhibition,[11]; [18],-26.3% and -32%
same,inhibition,[11]; [19],-30.5% and -31.6%
same,inhibition,[12]; [26],7.25% and 16.2%
same,inhibition,[12]; at 0.5 µM,0.7% (inactive) and -0.32% (inactive)
same,inhibition,[12]; [27],5.02% and -8.46%
same,inhibition,[13],3.46% (inactive) and 6.94% (inactive)
same,inhibition,[13]; [28],2.28% and -1.45%
same,inhibition,[13]; [29],8.6% and 1.46%
COC(=O)C1=CO[C@@H](O)[C@@H]2C(CO)=CC[C@H]12,inhibition,[15],-3% (inactive)
same,fluorescence ratio (interference),[16],1 (inactive)
same,outcome,[6],inactive
same,z-score,[5],-0.175 (inactive)
Nc1nc(OCc2ccccc2)c2[nH]cnc2n1,period change,[1],-0.35 h (inactive)
same,inhibition,[15],-2% (inactive)
same,fluorescence ratio (interference),[16],0.9 (inactive)
same,outcome,[6],inactive
same,z-score,[5],-0.125 (inactive)
